Among the test systems are NCI-H23 lung; NCI-H226 lung; NCI-H322M lung; HOP-62 NSCLC; NCI-H460 lung; HOP-92 NSCLC; NCI-H522 lung; A549/ATCC NSCLC; 786-0 renal; COLO 205 colon; DU-145 prostate; K-562 leukemia; MALME-3M melanoma; MDA-MB-231 breast; SF-268 CNS; SF-295 CNS; SF-539 CNS; UACC-257 melanoma.
Common to all, as to experiment: NCI-60 one-dose screen, 48 h (100 = growth as untreated, 0 = no growth, -100 = all killed)
Holding throughout (settings): 10 µM unless noted

Compounds without any hit were thinned out: in the full panel of roughly 83,000, 20% have a hit.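 Each cell line was grown in a 96-well plate and treated with one concentration of compound for 48 hours. Values below 10 were considered active.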 A number with no mark means an inactive call. Activity calls are given as the source filed them.

Regarding `Cc1nc(-c2ccccc2)cc2c(O)c(C(=O)N/N=C/c3ccc(N(C)C)cc3)[nH]c(=O)c12`, the growth is 78.1% in the experiment on NCI-H23 lung; 107% in the experiment on NCI-H226 lung; 90.5% in the experiment on NCI-H322M lung; 77.3% with HOP-62 NSCLC; 94.9% in the experiment with NCI-H460 lung; 32% in the experiment on HOP-92 NSCLC. For the same compound, the growth in the experiment with NCI-H522 lung was 72.7%; in the experiment with A549/ATCC NSCLC, 40.5%; with 786-0 renal, 79.2%; in the experiment with COLO 205 colon, 109%; in the experiment with DU-145 prostate it was 75.1%; with K-562 leukemia, 62.6%. Moreover, the growth was 98.2% in the experiment on MALME-3M melanoma; 71.7% with MDA-MB-231 breast; 81.7% in the experiment with SF-268 CNS; 94.1% in the experiment on SF-295 CNS; 69.7% in the experiment with SF-539 CNS; 106% with UACC-257 melanoma.
As for `CN(C)CCn1cc(-c2ccc3c(Nc4ccc(CC(=O)Nc5cccc(F)c5)cc4)ncnc3c2)cn1`, the growth in the experiment on NCI-H23 lung was -57.2% [30 µM] (active); with NCI-H226 lung it was -36.7% [30 µM] (active); in the experiment on NCI-H322M lung, -94.5% [30 µM] (active); in the experiment with HOP-62 NSCLC, -23.2% [30 µM] (active); with NCI-H460 lung it was -74.1% [30 µM] (active); in the experiment on HOP-92 NSCLC it was -28.8% [30 µM] (active). Further, the growth in the experiment with NCI-H522 lung was -30.5% [30 µM] (active); in the experiment with A549/ATCC NSCLC, -41.4% [30 µM] (active); in the experiment with 786-0 renal it was -50.8% [30 µM] (active); with COLO 205 colon, -61.8% [30 µM] (active); with DU-145 prostate, -95.8% [30 µM] (active); with K-562 leukemia, -29.2% [30 µM] (active). The growth in the experiment with MALME-3M melanoma is -92% [30 µM] (active); with MDA-MB-231 breast, -85.7% [30 µM] (active); in the experiment with SF-268 CNS, -61.7% [30 µM] (active); in the experiment on SF-295 CNS, -79.8% [30 µM] (active); in the experiment with SF-539 CNS it was -94.2% [30 µM] (active); in the experiment with UACC-257 melanoma it was -59.7% [30 µM] (active).
In the case of `O=C1C=CC(=Nc2cc(Br)c(O)c(Br)c2)C=C1`, the growth in the experiment with NCI-H23 lung is 78.1%; with NCI-H226 lung, 93.9%; in the experiment with NCI-H322M lung it was 105%; in the experiment with HOP-62 NSCLC, 82.1%; in the experiment with NCI-H460 lung it was 109%; in the experiment with HOP-92 NSCLC, 29.5%. Also, the growth in the experiment with NCI-H522 lung is -14.6% (active); with A549/ATCC NSCLC, 118%; in the experiment with 786-0 renal, 70.2%; in the experiment with COLO 205 colon, 113%; in the experiment with DU-145 prostate it was 102%; with K-562 leukemia, 12.6%. Moreover, the growth was 70.2% with MALME-3M melanoma; 72.6% in the experiment on MDA-MB-231 breast; 82.7% with SF-268 CNS; 101% in the experiment on SF-295 CNS; 86.4% in the experiment on SF-539 CNS; 90.9% in the experiment with UACC-257 melanoma.
`O=C(O)C1C[C@](O)(c2ccc(F)cc2)[C@@H](c2ccc(F)cc2)O1` (some centres undefined): the growth with NCI-H23 lung was 91.4%; in the experiment on NCI-H226 lung, 122%; in the experiment with NCI-H322M lung it was 121%; in the experiment with HOP-62 NSCLC, 90.3%; in the experiment with NCI-H460 lung it was 101%; in the experiment on HOP-92 NSCLC, 78.2%. Moreover, the growth in the experiment on NCI-H522 lung is 91.5%; in the experiment on A549/ATCC NSCLC it was 112%; in the experiment with 786-0 renal, 95.6%; in the experiment on COLO 205 colon it was 110%; in the experiment on DU-145 prostate, 139%; in the experiment with K-562 leukemia it was 89.3%. In addition, the growth was 113% with MALME-3M melanoma; 115% with MDA-MB-231 breast; 117% with SF-268 CNS; 94.2% in the experiment on SF-295 CNS; 125% in the experiment with SF-539 CNS; 111% with UACC-257 melanoma.
Regarding `CN(C)CCN1C(=O)c2cccc3c(-c4ccc(-c5nc6c7ccccc7c7ccccc7c6[nH]5)cc4)ccc(c23)C1=O`, the growth with NCI-H23 lung is 109%; with NCI-H226 lung, 101%; with NCI-H322M lung, 114%; in the experiment with HOP-62 NSCLC, 106%; in the experiment with NCI-H460 lung it was 111%; in the experiment with HOP-92 NSCLC, 71.3%. In addition, the growth in the experiment on NCI-H522 lung was 94.2%; in the experiment with A549/ATCC NSCLC, 90.4%; with 786-0 renal, 18.2%; with COLO 205 colon, 105%; in the experiment with DU-145 prostate, 102%; with K-562 leukemia, 28.5%. In addition, the growth with MALME-3M melanoma was 110%; in the experiment on MDA-MB-231 breast, 89.1%; in the experiment on SF-268 CNS, 105%; in the experiment on SF-295 CNS it was 105%; with SF-539 CNS, 92.7%; in the experiment with UACC-257 melanoma, 110%.
As to `C=C1C(=O)O[C@H]2[C@H]1CC/C(COC(=O)/C=C\C(=O)NCc1ccc(Cn3c(=O)sn(-c4ccc(Cl)cc4)c3=O)cc1)=C\CC[C@@]1(C)O[C@@H]21`, the growth in the experiment on NCI-H23 lung is -63.6% (active); in the experiment on NCI-H226 lung, -58.9% (active); in the experiment with NCI-H322M lung, -18.5% (active); in the experiment on HOP-62 NSCLC, -34.7% (active); with NCI-H460 lung, -73.2% (active); in the experiment with HOP-92 NSCLC it was -66.7% (active). Moreover, the growth in the experiment with NCI-H522 lung was -55.9% (active); in the experiment with A549/ATCC NSCLC it was -43.7% (active); with 786-0 renal, -82.5% (active); with COLO 205 colon it was -45% (active); in the experiment with DU-145 prostate, -94.7% (active); with K-562 leukemia, -20.5% (active). The growth was -93.1% (active) with MALME-3M melanoma; -86.1% (active) in the experiment on MDA-MB-231 breast; -74.4% (active) in the experiment with SF-268 CNS; 56.2% in the experiment on SF-295 CNS; -100% (active) in the experiment on SF-539 CNS; -64.8% (active) in the experiment with UACC-257 melanoma.
`C=CCO[C@H]1CO[C@H]2[C@@H]1OC[C@@H]2Oc1ccc(Nc2ccnc(Nc3ccc(O[C@H]4CO[C@H]5[C@@H]4OC[C@@H]5OCC=C)c(Cl)c3)n2)cc1Cl`: the growth is -47.8% (active) in the experiment on NCI-H23 lung; 86.7% in the experiment on NCI-H226 lung; -56.6% (active) with NCI-H322M lung; -25.5% (active) in the experiment on HOP-62 NSCLC; -74% (active) in the experiment with NCI-H460 lung; 83.3% with HOP-92 NSCLC. Moreover, the growth with NCI-H522 lung was -29.9% (active); in the experiment with A549/ATCC NSCLC it was -60.7% (active); in the experiment with 786-0 renal it was -88.2% (active); with COLO 205 colon, 29.2%; with DU-145 prostate, -50.2% (active); in the experiment with K-562 leukemia, -32.4% (active). For the same compound, the growth with MALME-3M melanoma is -95.8% (active); in the experiment with MDA-MB-231 breast, -92.8% (active); in the experiment on SF-268 CNS it was -61.6% (active); with SF-295 CNS, -77.8% (active); in the experiment with SF-539 CNS it was -87.5% (active); in the experiment on UACC-257 melanoma it was 107%.
Take `COc1ccc(/C(C)=C(\c2ccc(Cl)cc2)c2ccc(OCCN(C)C)cc2)cc1F`: the growth is 86.7% with NCI-H23 lung; 95.5% with NCI-H226 lung; 77.4% in the experiment on NCI-H322M lung; 64.8% in the experiment on HOP-62 NSCLC; 22.2% in the experiment with NCI-H460 lung; 65.6% in the experiment with HOP-92 NSCLC. Besides, the growth with NCI-H522 lung is 87.5%; with A549/ATCC NSCLC it was 59%; in the experiment with 786-0 renal it was 62.9%; with COLO 205 colon, 26%; in the experiment with DU-145 prostate, 79.5%; in the experiment with K-562 leukemia it was 3.97% (active). For the same compound, the growth is 19.2% in the experiment on MALME-3M melanoma; 71.3% with MDA-MB-231 breast; 74.5% with SF-268 CNS; 42.5% in the experiment with SF-295 CNS; 55.2% in the experiment on SF-539 CNS; 5.92% (active) with UACC-257 melanoma.

Values taken from PubChem BioAssay (NCI).
